Bioassay records deposited in PubChem by National Center for Advancing Translational Sciences (NCATS).
Lassa entry inh: qHTS for Inhibitors of binding or entry into cells for Lassa Virus | 300,000 tested, 1.2% active | Potency, µM (top dose mostly 37.9 µM), inactives show at the top dose activity change, negative = inhibition, hits mostly inhibitors | Lassa virus pseudotype entry inhibition, cell reporter; calls by dose curve; tested in HEK293 cells; also: nearly all actives have a fitted effect of over 50% in size
HCV inhibitor: qHTS Assay for Inhibitors of Hepatitis C Virus (HCV). Huh7.5.1 HCVcc-Cre infection, luciferase reporter, 44 h. Potency, µM (titrated, usually from 41.8 µM), inactives show at the highest dose activity change, negative = inhibition, actives largely listed as inhibitors. 340,000 tested, 3.4% active. AID 651820, 2012; active = well fitted inhibition curve with a large enough effect; inconclusive = small, poorly fitted or top-dose-only effect, or another doubt; inactive = no such curve, though single readings can be large or run the other way
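1,000 cells/well; 4 h culture; + compound; + HCVcc-Cre (~0.5 moi); 44 h; luciferase substrate, RT 15 min; read 15 sec.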
VACV mCherry inh: qHTS for Stage-Specific Inhibitors of Vaccinia Orthopoxvirus: mCherry Reporter Primary qHTS; Vaccinia virus mCherry reporter infection, fluorescence; 310,000 tested, 0.63% active; Potency, µM (doses to about 36.5 µM), for the others: top-dose activity change, negative = inhibition, usual class: inhibitors; calls by dose curve; tested in A549 cells; also: nearly all actives have a fitted effect of over 35% in size
VACV Venus inh: qHTS for Stage-Specific Inhibitors of Vaccinia Orthopoxvirus: Venus Reporter Primary qHTS | Vaccinia virus Venus reporter expression, fluorescence | Potency, µM (top dose mostly 36.5 µM), for inactives: at the highest dose activity change, negative = inhibition, usual class: inhibitors | 330,000 tested, 0.46% active | AID 720580, 2013; calls by dose curve; tested in A549 cells; also: nearly all actives have a fitted effect of over 30% in size
Marburg entry inh: qHTS for inhibitors of binding or entry into cells for Marburg Virus | Marburg virus pseudotyped entry inhibition, cell reporter | Potency, µM (titrated, usually from 37.8 µM), for the others: at the top dose activity change, negative = inhibition, hits mostly inhibitors | 300,000 tested, 1.8% active | AID 540276, 2011; calls by dose curve; tested in HEK293 cells
* hit, by the source's call; i = inactive; ? = inconclusive; / = not tested or not shown; ! = not confirmed by another sample; [ ] = another dose, or the depositor's remark. Shown are actives, neighbours in structure and some others; about 4.6% of the full set was active somewhere. % is scaled to controls: 0 for no effect and ±100 for the full control effect; potency is read from the fitted curve at half-maximal effect.

SMILES	Lassa entry inh	HCV inhibitor	VACV mCherry inh	VACV Venus inh	Marburg entry inh
O=C(CN1CCCc2ccccc21)N/N=C/c1c(O)ccc2ccccc12	?	10µM*	11µM*	?	?
Cc1ccc(-n2ncc(C(=O)Nc3cc(Cl)cc(Cl)c3)c2C2CCNCC2)cc1C	/	13µM*	/	/	/
CCC1(c2ccc(Cl)cc2)NC(=O)N(Cc2ccc(C(=O)OC)cc2)C1=O (stereo unspecified)	?	10µM*	i	-7%	8.9µM*
Cc1cnc(NC(=O)c2ccc3c(c2)OCCO3)s1	/	2%	/	/	/
Brc1cc2[nH]cnc2c2ccccc12	17%	10µM*	/	/	25%
O=C1C(=C(c2ccccc2)N2CCOCC2)Cc2ccccc21	/	/	?	11µM*	/
O=C(O)COc1ccc(/C=N/NC(=O)COc2nsnc2N2CCOCC2)cc1	0%	-10%	/	/	0%
CC(C)(C)c1ccc(S(=O)(=O)N2CCN(C(=O)C3CCC3)CC2)cc1	?	?	i	-13%	4.5µM*
Cc1ccc(C(=O)N(Cc2cc3cccc(C)c3nc2N(C)C)CC2CCCO2)cc1 (stereo unspecified)	/	/	-3%	0%	/
Cc1cc(C)c2c(c1)-c1c(ssc1=S)C(C)(C)N2C(=O)CN1C(=O)c2ccccc2C1=O	-7%	?	i	-10%	4µM*
CCOC(=O)c1cc(C#N)c(Oc2ccccc2)nc1-c1ccccc1	-28%	?	/	-19%	-22%
O=c1cc(-c2ccc(F)cc2)nc(SCc2nc(-c3ccccc3Cl)no2)[nH]1	18%[46.1 µM]	/	i	-4%	/
COc1cc([N+](=O)[O-])c2nc(C=NNC(N)=S)ccc2c1	4%	?	-11%	-19%	-18%
CC(=O)N[C@@H](CS)C(=O)O	?	10µM*!	i	-12%	?
COc1ccc([C@H]2/C(=C(\O)c3ccc(OC(C)C)cc3)C(=O)C(=O)N2CCCN2CCOCC2)cc1	/	/	/	/	-13%
Cc1ccc(-c2nc3cc(Br)cnc3nc2-c2ccc(C)cc2)cc1	?	13µM*	1%	2%	3.2µM*
COC(=O)c1ccc(CCc2cc(O)ccc2O)cc1	13µM*	4µM*	?	-4%	?
COc1cc(OC)c(OC)cc1CN1CCOc2ccc(CN3C[C@@H](C)O[C@@H](C)C3)cc2C1	/	/	-15%	0%	/
COc1ccc(S(=O)(=O)N2CCc3ccccc32)cc1C(=O)O	/	2%	/	/	/
Cc1ccc(NC(=O)c2cc(-c3ccccc3)nn2-c2ccccc2)cc1	?	?	-7%	-18%	?
COc1ccc(-c2nc(CCNS(=O)(=O)c3ccc4c(c3)OCCO4)cs2)cc1	/	11µM*	?	-25%	/
Cc1cccc(NC(=O)c2cnc3sc(N4CCCC4)nn3c2=O)c1C	9%[46.1 µM]	/	-12%	-5%	/
O=C(Nc1ccc(OC(F)(F)F)cc1)Nc1cccnc1	/	3%	/	/	/
Cc1noc(C)c1CSc1nc2[nH]ncc2c(=O)n1-c1ccccc1	4µM*	-5%	?	?	?
O=C(OCCNc1nc(-c2ccccc2)nc2ccccc12)c1ccncc1	/	16µM*	/	/	/
SMILES	Lassa entry inh	HCV inhibitor	VACV mCherry inh	VACV Venus inh	Marburg entry inh
CCCN(CCC)CCCNC(=O)c1cc2c(-c3ccc(Cl)cc3)nn(C)c2s1	?	/	?	-22%	?
NC(=O)c1ccc(Oc2ccc3ccc(=O)oc3c2)c([N+](=O)[O-])c1	3%[46.1 µM]	5%	-22%	-7%	?
COC(=O)C1=CN(CCOC23CC4CC(CC(C4)C2)C3)C=C(C(=O)OC)C1c1ccsc1	?	32µM*	-20%	?	?
C[C@H]1C[C@@H](C)O[C@@]2(C1)C(=O)N(Cc1ccccc1C(F)(F)F)c1ccccc12	/	/	/	/	-15%[14.2 µM]
CC(=O)Nc1ccc(NC(=O)CCC(=O)c2ccc(C)cc2)cc1	13%[46.1 µM]	/	-15%	-1%	/
CC(C)Cn1c(SCc2cccc(F)c2)nc2ccsc2c1=O	6%[46.1 µM]	/	-2%	3%	/
CCOc1ccc(N2C(=O)CC(Cc3cc(C)cc(C)c3)C2=O)cc1 (stereo unspecified)	/	-9%	/	/	/
Cc1ccc(-c2cc(-c3ccccc3)no2)c(O)c1	5µM*	9%	-13%	0%	?
Cc1ccc(OCc2ccc(C(=O)Nc3c(C)nn(Cc4c(F)c(F)c(F)c(F)c4F)c3C)o2)c([N+](=O)[O-])c1	?	16µM*	/	/	16µM*
Cc1ccc(S(=O)(=O)c2cn(Cc3ccccc3)c3cc(N4CCCC4)c(F)cc3c2=O)cc1	8%[46.1 µM]	/	0%	-8%	/
CCN(CC)S(=O)(=O)c1ccc(/C=C/C(=O)Nc2cccc(F)c2)cc1	?	13µM*	i	-15%	-21%
Cc1ncc2c(c1CNC(=O)/C=C/c1cccs1)CCN(C(=O)C1CCCO1)C2 (stereo unspecified)	/	/	-1%	-1%	/
COc1ccc(-c2nnn(Cc3ccccc3F)n2)cc1	3%	11µM*	-11%[1.46 µM]	-13%	-1%
O=C(NCCO)c1cn(C2CCCN(Cc3cccc(C(F)(F)F)c3)C2)nn1 (stereo unspecified)	/	/	-2%	14%	/
Cc1cc(C)c(C)c(OCC(=O)O/N=C(\N)c2ccccn2)c1	?	10µM*	/	-18%	-18%
Cc1cccc(Nc2nc(N)c([N+](=O)[O-])c(N3CCN(C)CC3)n2)c1	2%	?	?	?	?
COc1ccccc1-n1cc(CN2CCOc3ccc(CN4C[C@@H](C)O[C@@H](C)C4)cc3C2)cn1	/	/	-12%	1%	/
CCCNc1nc(N)nc(-c2cc(Cl)ccc2OC)n1	2%	0%	/	-12%	-4%
O=C(NCc1ccco1)c1ccc(S(=O)(=O)N2CCCc3ccccc32)cc1	16µM*	16%	i	-19%	?
COC1=C(OC)C(Cl)=C(CC2C(=O)OC(C)(C)OC2=O)CC1	/	/	/	/	-16%[46.1 µM]
O=C(Nc1sc2c(c1C(=O)O)CCCC2)c1cccs1	?	?	/	/	9.2µM*
CCCC(=O)OCCNc1cc(SCc2ccco2)c2nonc2c1[N+](=O)[O-]	?	9%	10µM*	?	?
CC(C)c1ccc(S(=O)(=O)NCc2ccc3c(c2)CCN3C(=O)c2ccccc2)cc1	?	/	-14%	-18%	/
CCc1ccc(/C=C/c2c[nH]c3ccccc23)[n+](CC)c1	13µM*	?	-22%	-16%	?
OC[C@H]1O[C@H](c2ccccc2)C=C[C@H]1O	/	/	/	/	-8%[14.2 µM]
Nc1nc(N)c(-c2cccc(C(F)(F)F)c2)c(Cc2cccc(C(F)(F)F)c2)n1	?	?	4.5µM*	4µM*	?
